Measurements reported in PubChem BioAssay (NCI).
The panel holds about 83,000 compounds, 20% with a hit somewhere; the sample as a whole holds those more often.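 96-well plates, one dose, 48 hours. Percent growth reported; active if below 10.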 A number with no mark means an inactive call. Activity calls are given as the source filed them.

What was measured:
Assay in all cases: NCI-60 one-dose screen, 48 h (100 = growth as untreated, 0 = no growth, -100 = all killed)
Details in all cases: 10 µM unless noted
[1] = system: DU-145 prostate
[2] = system: K-562 leukemia
[3] = system: MALME-3M melanoma
[4] = system: MDA-MB-231 breast
[5] = system: RXF 393 renal
[6] = system: SF-268 CNS
[7] = system: SF-295 CNS
[8] = system: SF-539 CNS
[9] = system: UACC-257 melanoma
[10] = system: M14 melanoma
[11] = system: HCT-15 colon
[12] = system: HT29 colon
[13] = system: SNB-75 CNS
[14] = system: SNB-19 CNS
[15] = system: U251 CNS
[16] = system: PC-3 prostate
[17] = system: SK-MEL-5 melanoma
[18] = system: UACC-62 melanoma
[19] = system: LOX IMVI melanoma
[20] = system: SK-MEL-28 melanoma

Row | SMILES | growth [1] | growth [2] | growth [3] | growth [4] | growth [5] | growth [6] [%] | growth [7] | growth [8] | growth [9] | growth [10] | growth [11] | growth [12] | growth [13] | growth [14] | growth [15] | growth [16] | growth [17] | growth [18] | growth [19] | growth [20] [%]
1 | O=C(NC[C@H](O)CN1CCc2ccccc2C1)c1cc(NC2COC2)ncn1 | 103% | 108% | 93.3% | 94.6% | 114% | 86 | 97.7% | 97.4% | 116% | 92.4% | 103% | 86.9% | 74% | 99% | 102% | 107% | 107% | 91.8% | 93.9% | 88.3
2 | CC1CCCN(CCCCCOc2ccc3oc4ccc(Cl)cc4c(=O)c3c2)C1 (stereo not given) | 84.7% | 16.8% | 52% | 62.3% | 72% | 81.2 | 83.1% | 66.6% | -17.9% (active) | -17.5% (active) | 2.05% (active) | 4.5% (active) | 82.5% | 86.4% | 68.2% | 79.8% | -14.3% (active) | -43.1% (active) | 10.9% | 79.9
3 | Nc1c(C(=O)Nc2cccc3ccccc23)sc2nc3c(cc12)CCCCC3 | 18.4% | 8.68% (active) | 75.7% | 49.4% | 17.5% | 46.3 | 21.1% | -1.19% (active) | 63% | 1.3% (active) | 28.6% | 19.1% | 19.4% | 27.2% | 16.8% | 34.1% | 37.1% | 38% | 38.4% | 71.7
4 | O=C(Nc1ccc2ncnc(Nc3ccc(F)c(Cl)c3)c2c1)c1ccccc1 | 36.1% | 69.4% | 90.4% | 79.8% | 73.1% | 67.1 | 82% | 78.6% | 96.8% | 90.1% | 52.1% | 79% | 28.5% | 76.8% | 42.8% | 72.7% | 86.5% | 92.2% | 63.9% | 97.5
5 | C#C[C@@]1(O)[C@@H](CO)O[C@@H](n2cc(Cl)c3c(N)ncnc32)[C@@H]1O | 4.44% (active) | 4.99% (active) | -19.5% (active) | -6.34% (active) | -33.4% (active) | 15.3 | -26.8% (active) | -54.3% (active) | 40.9% | -25.8% (active) | 1.65% (active) | 5.79% (active) | -42.4% (active) | 2.86% (active) | -6.87% (active) | -17.3% (active) | -61% (active) | -54.2% (active) | -72.5% (active) | 42.6
6 | COC(=O)/C=C1\SC(=Nc2cccc(Cl)c2)N(CCc2c[nH]c3ccccc23)C1=O | 54.5% | 24.3% | 45.9% | 39.5% | 44.8% | 49.5 | 55.1% | 69.9% | 37.1% | 42.4% | 29% | 8.6% (active) | 84.5% | 54.4% | 41.1% | 31.8% | 63.3% | 18.3% | 5.31% (active) | 64.8
7 | CCO/C=N/S(=O)(=O)c1cc2c(cc1Cl)NC=NS2(=O)=O | 108% | 99.9% | 107% | 106% | 103% | 103 | 104% | 98.1% | 90.2% | 101% | 107% | 97.4% | 106% | 103% | 95.4% | 92.3% | 102% | 104% | 98.4% | 120
8 | CCOC(=O)c1c(-c2ccc(O)cc2)c(C#N)c2c(C#N)c(N)nn2c1N | 83% | 19.8% | 39.4% | 67% | 76.2% | 71.8 | 79.9% | 66.9% | 93% | 45.2% | 76% | 43% | 65.7% | 74.8% | 63.3% | 68.9% | 52.9% | 36.9% | 55.2% | 68.6
9 | O=C1NC(c2ccc(F)cc2)N=C2C(c3ccccc3)=NOC12 (stereo not given) | 110% | 105% | 112% | 115% | 105% | 107 | 108% | 105% | 96.7% | 110% | 103% | 98.7% | 101% | 103% | 101% | 104% | 105% | 102% | 108% | 115
10 | O=C1C(Cl)=C(Nc2ccc3c(c2NC2=C(Cl)C(=O)c4ccccc4C2=O)C(=O)c2ccccc2C3=O)C(=O)c2ccccc21 | -83.9% (active) | 16.6% | -85.1% (active) | 14.6% | 48.5% | 39.5 | 23.8% | 15% | -20.4% (active) | -64.8% (active) | 15.6% | 5.49% (active) | -15.1% (active) | 29.1% | 14.3% | 11% | -95.5% (active) | -62.6% (active) | 3.18% (active) | 47.1
11 | O=S(=O)(Nc1nccs1)c1ccc(Nc2nc(-c3ccncc3)cs2)cc1 | 106% | 109% | 113% | 105% | 110% | 107 | 120% | 88.2% | 109% | 103% | 103% | 120% | 84.7% | 101% | 95.2% | 96.8% | 107% | 94.7% | 95.8% | 109
12 | O=C1Nc2ccccc2C12C=C(c1ccccc1)Nc1c2c(-c2ccccc2)nn1-c1ccccc1 (stereo not given) | 83.4% | 37.5% | 98.5% | 85.6% | 5.5% (active) | 58.5 | 42.1% | 86.4% | 88.7% | 58.2% | 53.4% | 46.1% | 71% | 64.3% | 41.6% | 32.2% | 68.4% | 91.9% | 65.2% | 82.2
13 | Cc1cc2ccccc2c[n+]1CC(=O)c1ccc(-c2ccccc2)cc1 | 65.8% | 11% | 71.4% | 51.1% | 62.5% | 73.4 | 42.4% | 75.5% | 50.3% | 47.3% | 84% | 24.8% | 61.4% | 58.8% | 42.7% | 29.7% | 21.6% | 71.2% | 54% | 84
14 | CCOC(=O)c1c(C)nc2c(c1N)/C(=C/c1ccc[nH]1)C(=O)N2Cc1ccc(C(F)(F)F)cc1 | 79.1% | 63.4% | 62.1% | 18.3% | 48.6% | 55.5 | 29.4% | 40.4% | 77.6% | 69.8% | 68.8% | 70% | 25.3% | 36.3% | 25.2% | 52.1% | 82.2% | 81.8% | 56.7% | 89.6
15 | O=c1[nH]c2ccccc2cc1-c1nc2ccncc2[nH]1 | 78.8% | 79.1% | 113% | 98.3% | 72.5% | 96.6 | 78.1% | 79.1% | 111% | 87.3% | 85.9% | 84.5% | 58.3% | 82.5% | 83.7% | 74% | 86.7% | 80.3% | 82.1% | 95.7
